Potency and outcome data for ten molecules are collected here from PubChem BioAssay (Tox21).

Molecules are shown by their SMILES. Records with an inconclusive call do not appear. The source made the active and inactive calls. Unless noted, calls follow the shape of the dose curve; as a rule, active = well fitted curve in the direction sought with a large enough effect in the repeat runs; inconclusive = weak or mixed curves; inactive = no such curve, though single readings can be large; an effect the other way counts as inactive or inconclusive.

A short description of experiment [1]: qHTS assay for small molecules that induce genotoxicity in human embryonic kidney cells expressing luciferase-tagged ATAD5 (AID 651632). Also: nearly all actives have a fitted effect of over 15% in size. Also: potency is read from the fitted curve at half-maximal effect. The gist of the method: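 ATAD5-luc HEK293T, 2,000 cells/well; cpd or DMSO pin-transferred; 16 hr, 37C/5% CO2; Amplite 30 min RT; luminescence.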
On the technique in general: In qHTS, concentration-response curves come from the screen itself.

Experiment [2] in a line: qHTS assay for small molecules that induce genotoxicity in human embryonic kidney cells expressing luciferase-tagged ATAD5 - cell viability (AID 651634; calls by dose curve; also: nearly all actives have a fitted effect of over 25% in size). Summed up:
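Fluorescence from CellTiter-Fluor, reporting protease activity within live cells, served as the viability read-out. HEK293T cells carrying luciferase-tagged ATAD5 had been treated with compound for 15.5 hr at 37C.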

Experiment [3] can be described thus: qHTS assay for small molecule disruptors of the mitochondrial membrane potential - cell viability (AID 720634; calls by dose curve;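 also: human HepG2 liver cancer cells; series mostly up to about 83 µM; nearly all actives have a fitted effect of over 20% in size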). The gist of the method: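 Cells: HepG2, 2,000/well, attached overnight. Compound 1 hr, 37 C/5% CO2. +m-MPI dye, +CellTiter-Glo 30 min RT. Readout: luminescence (ATP).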
Experiment [4] in a line: qHTS assay to test for compound auto fluorescence at 590 nm (red) in HepG2 cells (AID 720674). The gist of the method:
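Compound auto-fluorescence is scored relative to Rose Bengal sodium, measured at 540/590 nm in live HepG2 cultures after 1 hr compound contact (37 C, 5% CO2).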

Experiment [5] in a line: qHTS assay to test for compound auto fluorescence at 535 nm (green) in HepG2 cells (AID 720675).
Experiment [6] is described as follows: qHTS assay to test for compound auto fluorescence at 460 nm (blue) in HEK293 cells (AID 720678). The gist of the method: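 HEK293, 2,000 cells/well, 10% dialyzed FBS; attach 4-5 hr 37C; pin compound or DMSO; o/n 37C/5% CO2; fluorescence 405/460 nm; triamterene-equivalent units.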
Experiment [7] is described as follows: qHTS assay to test for compound auto fluorescence at 590 nm (red) in HEK293 cells (AID 720679). Summed up: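 Intensity at 540nm excitation and 590nm emission is reported as Rose Bengal sodium-equivalent autofluorescence. Measurements followed overnight exposure (37C, 5% CO2) of HEK293 cells, 2,000 per well, to 23 nL compound.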
Experiment [8] is described as follows: qHTS assay to test for compound auto fluorescence at 535 nm (green) in HEK293 cells (AID 720680).
The nature of experiment [9]: qHTS assay to test for compound auto fluorescence at 460 nm (blue) in HEK293 cell free culture (AID 720681). Summed up:
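Test compounds were pinned into cell-free culture medium (DMEM with 10% FBS) and fluorescence was read directly at Ex/Em 405/460 nm. Signals were expressed as fluorescence equivalents of triamterene, with DMSO vehicle as control.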

A short description of experiment [10]: qHTS assay to test for compound auto fluorescence at 535 nm (green) in HEK293 cell free culture (AID 720682). The gist of the method:
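Each library compound, or DMSO control, is added by pintool to medium alone, comprising DMEM and 10% FBS. Emission at 535 nm following 485 nm excitation is quantified against fluorescein.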

Experiment [11] in a line: qHTS assay to test for compound auto fluorescence at 590 nm (red) in HEK293 cell free culture (AID 720683). The gist of the method:
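Tox21 10K library compounds were pinned into cell-free DMEM with 10% FBS and fluorescence was read at excitation 540 nm. Activity is expressed as Rose Bengal sodium equivalency.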

Experiment [12] in a line: qHTS assay to test for compound auto fluorescence at 590 nm (red) in HepG2 cell free culture (AID 720684). The gist of the method:
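Red fluorescence (540 nm excitation, 590 nm emission) was measured after compound transfer into cell-free MEM supplemented with 10% FBS. Values are equivalencies against Rose Bengal sodium.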

A short description of experiment [13]: qHTS assay to test for compound auto fluorescence at 460 nm (blue) in HepG2 cell free culture (AID 720685). The gist of the method:
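Compound (23 nL) or DMSO pinned into cell-free MEM with 10% FBS; blue fluorescence read at 405/460 nm excitation/emission, expressed as auto-fluorescence equivalency to triamterene.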

Experiment [14] is described as follows: qHTS assay to test for compound auto fluorescence at 535 nm (green) in HepG2 cell free culture (AID 720686).
Experiment [15] in a line: qHTS assay to test for compound auto fluorescence at 460 nm (blue) in HepG2 cells (AID 720687). The gist of the method:
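Cells (2,000/well in MEM with 10% FBS) attached overnight at 37 C, then were exposed to compound or DMSO for 1 hr at 37 C, 5% CO2. Fluorescence read at Ex/Em 405/460 nm, expressed as triamterene-equivalent signal.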

The target in experiment [16] is Glucocorticoid receptor (Homo sapiens) (UniProt P04150). Put plainly: qHTS assay to identify small molecule agonists of the glucocorticoid receptor (GR) signaling pathway (AID 720691; active = well fitted activation curve with a large enough effect in the signal ratio in the repeat runs, not every such curve was filed as active; the % refers to the signal ratio). The gist of the method: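 Fluorescence intensity from LiveBLAzer B/G FRET substrate (2 h, room temperature) reports beta-lactamase expression driven by the glucocorticoid response element in GR-bla HeLa cells after 18 h compound exposure at 37 C.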

Experiment [17] in a line: qHTS assay for small molecule agonists of the p53 signaling pathway - cell viability (AID 651633; calls by dose curve;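 also: p53RE-bla HCT reporter cells with a stable beta-lactamase p53 reporter; series mostly up to about 83 µM; nearly all actives have a fitted effect of over 30% in size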). The gist of the method: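 p53RE-bla cells, seeded at 4,000 per well and rested 5 h at 37 C/5% CO2, received compounds in DMSO for 16 h at 37 C. CellTiter-Glo was then added, and luminescence was read after 30 min at room temperature to gauge cytotoxicity.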
The nature of experiment [18]: qHTS assay for small molecule disruptors of the mitochondrial membrane potential (AID 720635). Also: potency is read from the fitted curve at half-maximal effect. The gist of the method:
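HepG2 cells (2,000/well) attached overnight at 37C, then took compound for 1 hr at 37C, 5% CO2. Mito-MPS dye was added for 30 min; fluorescence was read at 490/535 nm (monomers) and 540/590 nm (aggregates).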

Experiment [19] has as its target Glucocorticoid receptor (Homo sapiens) (UniProt P04150). Nature of the experiment: qHTS assay to identify small molecule antagonists of the glucocorticoid receptor (GR) signaling pathway (AID 720692; active = well fitted inhibition curve with a large enough effect in the signal ratio in the repeat runs, not every such curve was filed as active; the % refers to the signal ratio; also: potency is read from the fitted curve at half-maximal effect). The gist of the method: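 HeLa GR-bla cells; cmpd + dex 5 nM final, 18 h 37 C; LiveBLAzer B/G FRET substrate 2 h RT; fluorescence intensity read. Antagonist mode, qHTS.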

Chain of Glucocorticoid receptor (Homo sapiens) (P04150 whole entry, looked up): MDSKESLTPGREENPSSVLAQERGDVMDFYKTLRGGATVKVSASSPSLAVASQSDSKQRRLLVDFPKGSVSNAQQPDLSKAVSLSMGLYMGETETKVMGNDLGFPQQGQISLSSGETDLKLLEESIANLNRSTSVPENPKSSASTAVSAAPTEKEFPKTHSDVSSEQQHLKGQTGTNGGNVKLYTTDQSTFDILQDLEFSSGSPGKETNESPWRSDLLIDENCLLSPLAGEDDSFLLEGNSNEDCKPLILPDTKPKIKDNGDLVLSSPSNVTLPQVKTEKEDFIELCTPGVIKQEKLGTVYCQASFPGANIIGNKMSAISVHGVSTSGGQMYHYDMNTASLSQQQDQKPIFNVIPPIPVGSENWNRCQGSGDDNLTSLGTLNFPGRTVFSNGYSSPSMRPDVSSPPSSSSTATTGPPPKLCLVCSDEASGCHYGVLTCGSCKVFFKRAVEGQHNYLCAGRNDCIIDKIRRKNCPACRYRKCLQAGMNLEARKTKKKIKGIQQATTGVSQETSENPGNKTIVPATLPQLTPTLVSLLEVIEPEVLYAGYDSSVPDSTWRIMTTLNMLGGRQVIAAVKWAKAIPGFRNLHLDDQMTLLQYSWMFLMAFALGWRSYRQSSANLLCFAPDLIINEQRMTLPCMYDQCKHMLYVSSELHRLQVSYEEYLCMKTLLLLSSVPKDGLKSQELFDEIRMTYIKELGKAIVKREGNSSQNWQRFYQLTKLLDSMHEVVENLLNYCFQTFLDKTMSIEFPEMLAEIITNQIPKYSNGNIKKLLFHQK

Take `CN(C)CCOC1=Cc2ccccc2Sc2ccc(Cl)cc21`: the Potency entry in [1], in [2], in [3], in experiment [6], in experiment [9] and in experiment [13] was “inactive” in each case. The Potency result in experiment [15] and in experiment [16] was “inactive” throughout. Further, the molecule was classed as inactive in experiment [4], in experiment [5], in [7], in [8], in experiment [10] and in experiment [11]. The molecule was called inactive in experiment [12] and in experiment [14].

In the case of `Cc1nccn1-c1ccc(Sc2cccc(C3(C(N)=O)CCOCC3)c2)cc1`, the Potency result in experiment [17], in experiment [2], in [3], in experiment [18], in [6] and in [9] was “inactive” in each case. In addition, the Potency entry in experiment [13], in experiment [15] and in experiment [16] was “inactive” in each case. In addition, the outcome in experiment [4], in experiment [5], in [7], in experiment [10], in experiment [11] and in [12] was inactive. In addition, in experiment [14], the result was inactive. In addition, in experiment [19], the Potency is 24.5 µM (active).

On to `COc1cc2ncnc(Nc3ccc(F)c(Cl)c3)c2cc1OCCCN1CCOCC1`, for which the Potency entry in [1], in experiment [6], in [9], in experiment [13], in experiment [15] and in experiment [16] was “inactive” in each case. For the same molecule, the call in experiment [4], in experiment [5], in [7], in experiment [8], in experiment [10] and in experiment [11] was inactive. Moreover, the result in [12] and in [14] was inactive.

Consider `CCCC1C(CC)=CC(CC)=CN1c1ccccc1` (configuration not stated), for which the Potency entry in experiment [1], in experiment [2], in [6], in experiment [9], in experiment [13] and in [15] was “inactive” each time. In addition, the Potency is 54.5 µM (active) in experiment [18] and 49 µM (active) in experiment [19]. For the same molecule, the molecule was called inactive in experiment [4], in experiment [5], in [7], in [8], in experiment [10] and in [11]. Besides, the result in experiment [12] and in [14] was inactive.

For `CCCc1c(OCCCOc2ccc(OCC(=O)O)cc2)ccc(C(C)=O)c1O`, the Potency result in experiment [1], in experiment [6], in experiment [9], in experiment [13] and in experiment [15] was “inactive” each time. For the same molecule, the molecule was classed as inactive in [4], in experiment [7], in [8], in experiment [10], in [12] and in experiment [14].

Take `CC(C)c1nnc2ccc(-c3ocnc3-c3cc(F)ccc3F)cn12`: the outcome in experiment [4], in experiment [5], in experiment [7], in [8], in experiment [10] and in [11] was inactive. Also, the result in experiment [12] and in [14] was inactive. The Potency result in experiment [6], in [13], in experiment [15], in experiment [16] and in [19] was “inactive” in each case.

On to `NC(=O)N(O)[C@@H]1COc2cc(OCc3ccccc3)ccc21`, for which the Potency in experiment [1] is 1.54 µM (active). Besides, the Potency entry in experiment [2], in experiment [3], in experiment [6], in [13], in [15] and in experiment [16] was “inactive” in each case. For the same molecule, the Potency result in [19] is “inactive”. The result in [4], in experiment [5], in [7], in experiment [10], in experiment [11] and in [12] was inactive. The molecule was classed as inactive in experiment [14].

With `Nc1ccc(C(=O)OCCCOC(=O)c2ccc(N)cc2)cc1`, the Potency entry in experiment [17], in experiment [3], in [6], in [9], in [13] and in [15] was “inactive” each time. Moreover, the Potency result in experiment [16] and in experiment [19] was “inactive” in each case. Also, the Potency in [18] is 27.3 µM (active). Besides, the molecule was classed as inactive in [4], in experiment [5], in experiment [8], in [10], in experiment [11] and in [12]. For the same molecule, in experiment [14], the molecule was called inactive.

Consider `CC1=C(/C=C/C(C)=C\C=C\C(C)=C\C(=O)O)C(C)(C)CCC1`, for which the Potency entry in [1], in experiment [2], in experiment [3], in experiment [6], in experiment [9] and in [13] was “inactive” in each case. Besides, in experiment [15], the Potency result is “inactive”. The molecule was classed as inactive in experiment [4], in experiment [5], in experiment [8], in experiment [10] and in [14].

For the molecule `CCc1cccc(N(C)C(N)=Nc2cccc3ccccc23)c1`, the Potency entry in experiment [17], in experiment [2], in experiment [3], in [18], in [6] and in experiment [9] was “inactive” throughout. Also, the Potency result in [13], in experiment [15] and in experiment [19] was “inactive” each time. Further, the molecule was classed as inactive in [4], in [5], in [7], in [8], in [10] and in experiment [11]. For the same molecule, the molecule was called inactive in experiment [12] and in experiment [14].
